ELG1 DNA repair: inhibitors of ELG1-dependent DNA repair in HEK293T cells; HEK293T ELG1-luciferase reporter, luminescence, 16 h; DNA damage induced by 5-fluorouridine; hit rate 2.3% among 330,000; Potency, µM (titrated, usually from 46.1 µM), for the others: at the top dose activity change, negative = inhibition, usual class: inhibitors; further: on the % scale 0 is the no-effect control and ±100 the full control effect; nearly all actives have a fitted effect of over 55% in size
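DMSO vehicle served as the neutral condition. Each well held 2,000 cells given 5-fluorouridine plus compound; after 16 hr at 37 °C/5% CO2, ONE-Glo was added and luciferase measured 30 min later.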
SMN2 splice up: enhancers of SMN2 splice variant expression | HEK293 SMN2-luciferase splicing reporter, luminescence, 30-36 h | Potency, µM (top dose mostly 46.1 µM), inactives show at the top dose activity change, positive = activation, actives largely listed as activators | hit rate 2.8% among 210,000 | AID 1458; further: % of control where 0% means no effect; nearly all actives have a fitted effect of over 55% in size
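HEK293 cells carry an SMN2 minigene-luciferase reporter in which exon 7 inclusion puts luciferase in frame. Cells were seeded at 2000 cells/well, attached for 10-12 hours, then exposed to compounds for 30-36 hours at 37C before ONE-Glo luminescence.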
FLuc modulator: counter-screen for miR-21 project: firefly luciferase inhibitors or activators | hit rate 6.9% among 360,000 | AID 588342 | purified FLuc, Km substrates, luminescence inhibition | Potency, µM (doses to about 57.5 µM), for inactives: top-dose activity change, negative = inhibition, hits mostly inhibitors | P08659;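 further: plate controls were vehicle for no effect and reference inhibitor for full effect; nearly all actives have a fitted effect of over 55% in size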
Target sequence (P08659 whole entry, looked up): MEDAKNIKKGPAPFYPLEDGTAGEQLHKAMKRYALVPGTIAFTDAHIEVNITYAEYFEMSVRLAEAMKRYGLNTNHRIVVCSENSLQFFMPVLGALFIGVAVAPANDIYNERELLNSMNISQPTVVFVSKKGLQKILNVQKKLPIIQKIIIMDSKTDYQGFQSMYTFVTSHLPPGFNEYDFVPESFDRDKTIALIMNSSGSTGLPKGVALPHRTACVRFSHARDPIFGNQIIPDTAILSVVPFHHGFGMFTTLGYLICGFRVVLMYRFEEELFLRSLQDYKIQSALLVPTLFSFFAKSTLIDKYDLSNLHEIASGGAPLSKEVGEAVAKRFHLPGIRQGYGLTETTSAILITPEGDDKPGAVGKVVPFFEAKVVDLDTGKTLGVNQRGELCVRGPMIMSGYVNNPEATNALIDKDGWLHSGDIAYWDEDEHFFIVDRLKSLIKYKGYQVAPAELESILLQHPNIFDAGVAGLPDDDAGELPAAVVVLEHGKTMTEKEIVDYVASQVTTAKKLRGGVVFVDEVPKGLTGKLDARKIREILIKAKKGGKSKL
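Biochemical qHTS of compounds, final roughly 60 µM downward over six points, against 10 nM purified firefly luciferase using Km concentrations of substrates (10 uM D-luciferin, 10 uM ATP) in Tris acetate pH 7.5 buffer; luminescence output.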
Rab9 prom act: Rab9 promoter activation. Potency, µM (series often up to 9.22 µM), inactives show top-dose activation, negative = inhibition, most hits filed as activators. Huh7 Rab9 promoter-luciferase reporter, luminescence, 24 h. hit rate 2.8% among 320,000; further: % of control where 0% means no effect; nearly all actives have a fitted effect of over 60% in size
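Rab9 promoter-driven luciferase in stably transfected Huh7 cells; 1500 cells/well rested 2 h, exposed to compound in DMSO for 24 h at 37 °C, 5% CO2. Luminescence read 10 min after adding luciferase reagent at ambient temperature.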
ELG1 genotoxic: genotoxicity induction in ELG1-luciferase HEK293T cells | HEK293T ELG1-luciferase reporter, luminescence, 16 h | Potency, µM (titrated, usually from 46 µM), for inactives: top-dose activity change, positive = activation, usual class: activators | hit rate 1.3% among 330,000; further: % of control where 0% means no effect; nearly all actives have a fitted effect of over 60% in size
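Screening used a luciferase reporter fused to human ELG1 in HEK293T cells. Luminescence was read on a CCD plate imager after 16 hr exposure and 30 min ONE-Glo incubation.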
NPC1 prom act: activators of NPC1 promoter; Huh7 NPC1 promoter luciferase reporter, 24 h; AID 485313; hit rate 2.4% among 320,000; Potency, µM (series often up to 9.22 µM), for inactives: top-dose activation, usual class: activators; further: % of control where 0% means no effect; nearly all actives have a fitted effect of over 60% in size
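NPC1 promoter–luciferase Huh7 cells; 24 h compound; luminescence.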
Active calls of the source: *; u = inconclusive; x = no result given; [ ] = another dose, or the depositor's remark. Hits are enriched below; roughly 9.4% of the tested compounds scored in any of these assays. The call rests on the fitted dose curve; in most records, active means well fitted curve in the direction sought with a large enough effect; inconclusive means small, poorly fitted or top-dose-only effect, or another doubt; inactive means no such curve, though single readings can be large; an effect the other way counts as inactive or inconclusive. Potency means the concentration at half of the fitted maximal effect.

SMILES	ELG1 DNA repair	SMN2 splice up	FLuc modulator	Rab9 prom act	ELG1 genotoxic	NPC1 prom act
O=C(O)c1ccc(OCc2ccc(C(=O)O)o2)cc1	u	x	-15%	11%	5%	3%
CN(C)/C=N/c1nc2ccc3c(c2s1)CCCC3	u	14µM*	6µM*	3.5µM*	u	2.5µM*
Fc1cccc(Cl)c1CSc1nnc(-c2ccncc2)o1	u	x	15µM*	4.5µM*	u	u
CCC(=O)N1CCc2cc(S(=O)(=O)CCC(=O)Nc3cc(Cl)ccc3OC)ccc21	x	-9%	-15%	x	x	x
CCC[C@@H]1C[C@@]1(CCC)[C@@H](NC(=O)Oc1ccccc1)c1ccc(C(=O)OC)cc1	x	-8%	x	x	x	x
CCOc1c2ccoc2nc2c(OC)c(OC)ccc12	24%	x	21µM*	21%	u	14%
CC(=O)Nc1ccc(NC(=O)C2(c3cccs3)CCOCC2)cc1	x	x	-2%	x	x	x
CCn1cc(C(=O)NCCN(CC(C)C)CC(C)C)c(=O)c2cc(S(=O)(=O)N(C)C3CCCCC3)ccc21	x	-6%	-3%	x	x	x
COc1cccc(C(=O)O/N=C2\CCS(=O)(=O)c3sccc32)c1	6%	2%	1.5µM*	6%	1%	-7%
O=C(O)c1ccc(NNC(=S)Nc2cc(C(F)(F)F)ccc2Cl)cc1	u	x	24µM*	9%	18µM*	13%
O=C(Nc1cccc(Cl)c1)C1CCN(S(=O)(=O)Cc2ccccc2)CC1	x	x	-3%	x	x	x
COC(=O)[C@H]1CC2(CC=C(C)C)C(=O)[C@@](CC=C(C)C)(C(=O)C(C(=O)c3ccccc3)=C2OC)C1(C)C (tested in a mixture with another compound)	x	-5%	x	x	x	x
CCN(CC)S(=O)(=O)c1cc(NC(=O)C(C)OC(=O)c2[nH]c(C)c(C(C)=O)c2C)ccc1C (centres undefined)	10µM*	-45%	-3%	-3%	-1%	-7%
COc1cccc(C(=O)Nc2ccc(C(F)(F)F)n(C)c2=O)c1	u	x	6µM*	2.8µM*	u	2.8µM*
Nc1nnc(SCC(=O)Nc2cccc(S(=O)(=O)N3CCOCC3)c2)s1	u	x	-12%	-6%	-1%	-4%
CCOc1ccc(C(=O)Nc2cccc(-c3ccc(N4CCOCC4)nn3)c2)cc1OCC	u	x	1.2µM*	4µM*	3%	u
CCOc1ccc(-n2nc3ccc(NC(=O)c4ccc(-c5cccc(Cl)c5)o4)cc3n2)cc1	x	-3%	u	x	x	x
CCOc1ccc(-c2cc(CCCC(=O)NCc3cccnc3)no2)cc1	u	13%	11µM*	u	u	u
COc1ccccc1/C=C/C(=O)NCC(=O)N/N=C/c1ccccc1	-6%	-10%	-14%	-42%	3%	-1%
CCN(CCCNC(=O)c1nn(-c2ccc(OC)c(Cl)c2)c(=O)c2c1c1ccccc1n2C)c1ccccc1	x	-9%	0%	x	x	x
CCOc1ccccc1C(=O)Nc1cc2c(cc1N1CCCC1)n(CC)c(=O)n2CC	8.2µM*	x	-2%	-12%	-20%	-6%
CCOc1cc(C2NN=C(c3ccccc3)S2)ccc1OCc1ccc(F)cc1 (centres undefined)	u	13µM*	6µM*	3.2µM*	8.2µM*	u
Cc1cc(C)cc(-n2c(C)cc(/C=N\NC(=O)COc3cccc4cccnc34)c2C)c1	-28%	3%	u	2%	-4%	-2%
C=CCOc1ccc2c(OC)c3ccoc3nc2c1OC	u	13µM*	9.5µM*	2%	u	22%
Cc1cccc(C)c1-n1c(C)cc(/C=N/NC(=O)c2ccncc2)c1C	15%	2%	-23%	0%	3%	0%
SMILES	ELG1 DNA repair	SMN2 splice up	FLuc modulator	Rab9 prom act	ELG1 genotoxic	NPC1 prom act
O=C(CCNC(=O)c1ccc(Br)cc1)NCc1ccccc1F	3%	x	0%	-2%	0%	0%
Clc1ccc2nc(-c3ccc4c(c3)OCO4)cn2c1	u	x	0.12µM*	0.13µM*	u	0.32µM*
CC(C)COn1c(=S)[nH]c2ccccc2c1=O	u	-5%	21µM*	11%	u	9%
Cc1ccc(N=Cc2sc(O)c3ccccc23)cc1	u	4.5µM*	1.1µM*	1.3µM*	u	2µM*
Cc1nc(Nc2ccc3c(c2)OCO3)c2oc3ccccc3c2n1	u	-14%	30µM*	4%	2%	16%
COc1ccc(-n2ncc3c(N4CCC(C)CC4)ncnc32)cc1	u	x	0.54µM*	0.1µM*	0.26µM*	0.11µM*
Cc1cccc(CNC(=O)c2cccc(NC(=O)N3CCSc4ncccc43)c2)c1	x	x	-12%	x	x	x
COc1ccccc1CNC(=O)C(=O)c1cn(CC(=O)N2CCOCC2)c2ccccc12	u	x	u	12%	4%	-1%
c1ccc(-c2cn(-c3ccccc3)c3[n+]2CCS3)cc1	4.6µM*	-41%	-4%	-16%	-5%	-22%
O=C(NC1CCCC1)c1cc(-c2ccc(Cl)cc2)on1	u	x	2.7µM*	1.8µM*	4.6µM*	1.4µM*
COC(=O)c1sc(-c2ccc(C(C)(C)C)cc2)cc1NC(=O)c1ccccc1C(=O)O	u	x	11µM*	22%	18%	15%
Cc1ncc(CO)c(/C=N/NC(=O)c2ccc(O)cc2)c1O	13%	u	u	-1%	0%	-4%
Cc1ccc(-c2c3c(=O)n(C)c(=O)n(C)c3c3c(C)nc4ccccc4n23)cc1	x	-3%	-7%	x	x	x
COc1ccccc1C(=O)NC(=O)COC(=O)C1CCC1	5%	x	8.5µM*	0%	-4%	-3%
CCOc1cc(C(=O)OCc2cc(=O)n3c(C)csc3n2)cc(OCC)c1OCC	x	x	-1%	x	x	x
CCOC(=O)C1CCCN(C(=O)c2cnn3c(C(F)(F)F)cc(-c4ccccc4)nc23)C1 (centres undefined)	-18%	6%	-1%	-3%	-4%	-2%
COc1ccc(C)cc1NC(=O)NC(C)c1c(-n2cccc2)sc(C)c1C (centres undefined)	x	-20%	-9%	x	x	x
CCc1nonc1NC(=O)c1oc2ccc(C)cc2c1C	u	21%	u	u	u	u
